# Measurements from the supplement of paper PMC9262897, “Low-cost anti-mycobacterial drug discovery using engineered E. coli” (Nature Communications, 2022).
# Where a name gives a salt, the structure may show the parent alone. ± gives the standard deviation of the averaged measurements.
# System: E. coli TESEC Mtb Alr
# Assay: growth (OD600 after 10 h); higher = more growth (less inhibition)
# Conditions: compound 0.1 mM
# Method: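 TESEC Mtb Alr E. coli, or the Alr+ wild-type control, in 384-well plates with Prestwick library compounds at 0.1 mM and 1% DMSO, across arabinose induction levels of 1E3 to 1E7 nM. Growth is read as OD600 after 10 h at 37 °C in triplicate biological replicates.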
# [1] = arabinose 1000 nM, raw OD600 reference: median of DMSO wells 0.294, cell-free background 0.041
# [2] = arabinose 10000 nM, raw OD600 reference: median of DMSO wells 0.264, cell-free background 0.041
# [3] = arabinose 100000 nM, raw OD600 reference: median of DMSO wells 0.201, cell-free background 0.041
# [4] = arabinose 1000000 nM, raw OD600 reference: median of DMSO wells 0.193, cell-free background 0.041
# [5] = arabinose 10000000 nM, raw OD600 reference: median of DMSO wells 0.146, cell-free background 0.041
smiles,measurement,setting,value
C#CCN(C)[C@H](C)Cc1ccccc1 [Selegiline hydrochloride],growth,[1],0.305 ± 0.015
same,growth,[2],0.283 ± 0.0084
same,growth,[3],0.233 ± 0.026
same,growth,[4],0.185 ± 0.0036
same,growth,[5],0.17 ± 0.004
COc1ccc(C(=O)N2CCCC2=O)cc1 [Aniracetam],growth,[1],0.3088 ± 0.0018
same,growth,[2],0.246 ± 0.01
same,growth,[3],0.236 ± 0.021
same,growth,[4],0.172 ± 0.0084
same,growth,[5],0.167 ± 0.0026
CC(Cc1ccc(O)cc1)NCC(O)c1cc(O)cc(O)c1 (stereo not given) [Fenoterol hydrobromide],growth,[1],0.283 ± 0.02
same,growth,[2],0.266 ± 0.0076
same,growth,[3],0.184 ± 0.0055
same,growth,[4],0.19 ± 0.0033
same,growth,[5],0.143 ± 0.0091
"NCC(CC(=O)O)c1ccc(Cl)cc1 (racemic) [Baclofen (R,S)]",growth,[1],0.299 ± 0.0066
same,growth,[2],0.2703 ± 0.0017
same,growth,[3],0.22 ± 0.029
same,growth,[4],0.189 ± 0.0083
same,growth,[5],0.15 ± 0.007
COP(=O)(OC)C(O)C(Cl)(Cl)Cl (stereo not given) [Trichlorfon],growth,[1],0.293 ± 0.0065
same,growth,[2],0.248 ± 0.0076
same,growth,[3],0.199 ± 0.015
same,growth,[4],0.181 ± 0.0066
same,growth,[5],0.146 ± 0.0059
C[C@]12COC(=O)C[C@@H]1CC[C@@H]1[C@@H]2CC[C@@]2(C)[C@H]1CC[C@]2(C)O [Oxandrolone],growth,[1],0.189 ± 0.0087
same,growth,[2],0.232 ± 0.0096
same,growth,[3],0.126 ± 0.0067
same,growth,[4],0.105 ± 0.005
same,growth,[5],0.12 ± 0.0015
CCC1(c2cccc(O)c2)CCCCN(C)C1 (stereo not given) [Meptazinol hydrochloride],growth,[1],0.3214 ± 0.0014
same,growth,[2],0.3 ± 0.0084
same,growth,[3],0.192 ± 0.015
same,growth,[4],0.203 ± 0.018
same,growth,[5],0.139 ± 0.0077
S=C(NC1CCCCC1)N1CCC(c2cnc[nH]2)CC1 [Thioperamide maleate],growth,[1],0.286 ± 0.015
same,growth,[2],0.257 ± 0.013
same,growth,[3],0.17 ± 0.016
same,growth,[4],0.15 ± 0.0049
same,growth,[5],0.131 ± 0.0035
